Activity calls are given as the source filed them.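 Rule for the calls: active = compounds that raised 12-lipoxygenase product formation in the cuvette follow-up test, with a fitted potency; inactive = the rest, inconclusive results apart.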
biological target: Polyunsaturated fatty acid lipoxygenase ALOX12 (Homo sapiens) (UniProt P18054); assay: Activators of 12-hLO (12-human lipoxygenase): 12hLO Cuvette-Based Hit Validation Assay of Followup Compounds; conditions: purified 12-hLO, cuvette UV 234 nm product formation
Protocol: The enzyme activity of 12-hLO was determined by a direct measurement of product formation by monitoring the absorbance at 234 nm in a 2 mL cuvette. IC50 values of inhibitors were obtained by measuring the enzymatic rate at a variety of concentrations (Carroll et al, Segraves et al). This assay was used to validate active or inconclusive putative activators identified in the primary screen (see related BioAssay AIDs). Assay Provider: Holman, T.R., University of California, Santa Cruz Screening Center PI: Austin, Christopher P. Screening Center: NIH Chemical Genomics Center
For control experiments, 2 mL of substrate buffer (10 uM arachidonic acid / 25 mM HEPES / 0.01% (v/v) Triton X-100, pH 8.0) was aliquoted in a cuvette with a magnetic stir bar. After equilibrium was ensured, an aliquot of inhibitor solvent was added (DMSO), and equilibrium was once again assured. The reaction was started by adding enzyme to the cuvette and the reaction was followed until completed. The inhibition experiments were performed as above, except the actual inhibitory compound was added instead of vehicle. To achieve an IC50, typically 5 concentrations of the inhibitor were studied. If the inhibitor concentration was constant, then five different reaction volumes were used. Step \ Parameter \ Value \ Description 1; UV-Vis; 234 nm; Equilibration 2; Reagent; 2 mL; Substrate buffer 3; UV-Vis; 234 nm; Equilibration 4; Reagent; varies; Compound 5; UV-Vis; 234 nm; Equilibration 6; Reagent; 50-200 nM; Enzyme 12-hLO 7; UV-Vis; 234 nm; Enzymatic reaction Step \ Notes 1; Blank cuvette to air. 2; 10 uM AA, 25 mM HEPES, 0.01% Triton X-100, pH 8. 3; No change in absorbance ensured. 4; Compound vehicle or compound in various concentrations depending on potency. 5; No change in absorbance ensured. 6; Enzyme concentration to achieve reaction rate between 0.02 and 0.04 AU/s. 7; Enzymatic reaction visualized until completion.

Chain of Polyunsaturated fatty acid lipoxygenase ALOX12 (Homo sapiens) (P18054 whole entry, looked up): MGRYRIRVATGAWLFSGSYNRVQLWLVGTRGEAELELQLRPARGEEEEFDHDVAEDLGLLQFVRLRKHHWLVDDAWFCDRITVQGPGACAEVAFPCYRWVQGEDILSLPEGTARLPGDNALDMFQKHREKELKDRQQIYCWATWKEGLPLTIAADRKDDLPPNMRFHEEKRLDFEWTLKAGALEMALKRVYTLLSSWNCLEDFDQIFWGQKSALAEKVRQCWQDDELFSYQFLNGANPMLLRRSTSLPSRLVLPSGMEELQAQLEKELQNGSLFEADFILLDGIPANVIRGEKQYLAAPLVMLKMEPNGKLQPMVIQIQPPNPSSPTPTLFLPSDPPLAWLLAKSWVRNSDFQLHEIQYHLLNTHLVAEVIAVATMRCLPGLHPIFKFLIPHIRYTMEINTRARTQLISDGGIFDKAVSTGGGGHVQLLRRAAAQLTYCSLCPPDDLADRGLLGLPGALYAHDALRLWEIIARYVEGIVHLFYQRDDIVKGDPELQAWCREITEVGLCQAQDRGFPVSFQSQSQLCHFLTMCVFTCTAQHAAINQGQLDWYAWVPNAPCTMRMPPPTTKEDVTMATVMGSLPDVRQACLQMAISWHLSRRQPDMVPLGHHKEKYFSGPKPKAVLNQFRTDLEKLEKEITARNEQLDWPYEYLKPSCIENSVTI

**Q.** How did the outcome turn out when `COc1ccc(-c2n[nH]c(C)c2-c2ccc(Cl)cc2)c(O)c1` was run?
**A.** Its outcome is “inactive”.

**Q.** How did the outcome turn out when `Cc1oc2c(O)c(O)ccc2c(=O)c1-c1cnn(-c2ccccc2)c1` was run?
**A.** The outcome was “inactive”.

**Q.** For `Cc1ccc(S(=O)(=O)Nc2nc(C)c(NC(=O)Nc3ccc(Cl)cc3Cl)s2)cc1`, which outcome is on record?
**A.** Its outcome is “inactive”.

**Q.** How did the Potency turn out when `O=C(NC(=S)Nc1ccccc1N1CCCC1)c1ccc([N+](=O)[O-])cc1` was run?
**A.** Its Potency is 66.7 µM (active).

**Q.** `CC1=NN(c2ccc(Cl)cc2)C(=O)C1C(c1cccc(O)c1)c1c(C)[nH]n(-c2ccc(Cl)cc2)c1=O` (centres undefined) was tested. Which outcome did it give?
**A.** The outcome was “inactive”.

**Q.** `O=S(=O)(Nc1ccc(O)c(Sc2nc3ccccc3s2)c1)c1ccc(Cl)cc1` was tested. Which outcome did it give?
**A.** Its outcome is “inactive”.

**Q.** How did the outcome turn out when `CCCOC(=O)c1ccc(Oc2c(-c3ccc(O)cc3O)n[nH]c2C)cc1` was run?
**A.** Its outcome is “inactive”.

**Q.** `Oc1ccccc1-c1cc(-c2ccccc2Cl)[nH]n1` was tested. Which outcome did it give?
**A.** The outcome was “inactive”.

**Q.** How did the outcome turn out when `CN(C)c1nccc(N(Cc2ccccc2)Cc2ccccc2)c1C#N` was run?
**A.** Its outcome is “inactive”.

**Q.** Which outcome does the source give for `COc1ccc(Cc2nc(C(=O)Nc3ccc(OC)cc3)cs2)cc1` here?
**A.** The outcome was “inactive”.

**Q.** Which outcome does the source give for `O=C(/C=C/c1ccc(O)c(O)c1)c1ccc(S(=O)(=O)N2CCCCCC2)cc1` here?
**A.** Its outcome is “inactive”.

**Q.** For `CC1=NN(c2ccc(Cl)cc2)C(=O)C1C(c1ccccc1O)c1c(C)[nH]n(-c2ccc(Cl)cc2)c1=O` (centres undefined), which outcome is on record?
**A.** The outcome was “inactive”.

**Q.** With `Cc1cc(C)c2cc(CN(Cc3nnnn3C3CCCCC3)CC3CCCO3)c(=O)[nH]c2c1` (centres undefined) as the compound, how does the outcome read?
**A.** The outcome was “inactive”.

**Q.** Which outcome does the source give for `N#CC1=C(N)Oc2n[nH]c(-c3cccs3)c2C1C1CCCCC1` (centres undefined) here?
**A.** The outcome was “inactive”.

**Q.** Which outcome does the source give for `CCc1cc(-c2[nH]ncc2-c2ccc3c(c2)OCO3)c(O)cc1O` here?
**A.** Its outcome is “inactive”.

**Q.** For `O=C1c2ccccc2NC(c2ccc(Cl)cc2Cl)N1O` (centres undefined), which Potency is on record?
**A.** The Potency was 53.1 µM (active).

**Q.** `Cc1ccc(C(=O)Nc2nnc(-c3ccco3)o2)cc1` was tested. Which outcome did it give?
**A.** The outcome was “inactive”.

**Q.** Which outcome does the source give for `Cc1ccc(C(=O)Nc2nnc(-c3ccco3)o2)cc1C` here?
**A.** The outcome was “inactive”.

**Q.** How did the outcome turn out when `O=C(CSc1n[nH]c(-c2ccccc2)n1)c1ccc(O)c(O)c1` was run?
**A.** The outcome was “inactive”.
